# Laboratory results taken from PubChem BioAssay (NCATS).
# Inconclusive results are not listed. Activity calls are given as the source filed them. Unless noted, calls follow the shape of the dose curve; as a rule, active = well fitted inhibition curve with a large enough effect; inconclusive = small, poorly fitted or top-dose-only effect; inactive = no such curve, though single readings can be large or run the other way.
# Key:
# [1] = qHTS profiling of the MIPE4 collection as inhibitors of Plasmodium falciparum (DD2) proliferation (AID 743345; call rule not given here); settings: P. falciparum Dd2 in erythrocytes, SYBR Green DNA, 72 h; at 28.5 µM (top of the series) unless noted
# Method in brief: (§1)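 Parasite DNA was quantified by SYBR Green I fluorescence (ex 485, em 535 nm) after overnight lysis in saponin/Triton buffer at room temperature. Cultures at 0.3% parasitemia and 2.5% hematocrit were first exposed to compound for 72 h at 37 C; signals were normalised to artemisinin (0.29 uM) and vehicle wells.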
# [2] = qHTS profiling of the MIPE4 collection as inhibitors of Plasmodium falciparum (DD2) proliferation (Rep 2) (AID 743346; call rule not given here); settings: P. falciparum Dd2 in erythrocytes, SYBR Green DNA, 72 h; at 28.5 µM (top of the series) unless noted
# Method in brief: as §1
# [3] = qHTS profiling of the MIPE4 collection as inhibitors of Plasmodium falciparum (HB3) proliferation (AID 743347; call rule not given here;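 also: plate controls were DMSO vehicle wells for no effect and artemisinin wells for full effect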); settings: P. falciparum HB3 in erythrocytes, SYBR Green DNA, 72 h; at 28.5 µM (top of the series) unless noted
# Method in brief: as §1
# [4] = High-throughput drug toxicity screening in the BPDCN cell line Gen2.2 (AID 1224824; call rule not given here;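 also: cells exposed to compounds for 48 h before reading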); settings: Gen2.2 BPDCN cells; at 45.8 µM (top of the series) unless noted
# Method in brief: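 CellTiter-Glo luminescence read after 48 h compound exposure at 37 C defines viability; percent activity set with DMSO as 100% and bortezomib (9.2 uM final) as 0%. 500 exponentially growing cells per well, RPMI plus 10% FBS.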
# [5] = High-throughput drug toxicity screening in the BPDCN cell line Cal-1 (AID 1224825; call rule not given here); settings: Cal-1 BPDCN cell viability, qHTS; at 45.8 µM (top of the series) unless noted
# Method in brief: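 Viability of the BPDCN line Cal-1 is measured as ATP-based luminescence (CellTiter-Glo) following 48 h incubation with compounds. Percent activity uses DMSO-treated wells as 100% and 9.2 uM bortezomib as 0%.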
# [6] = qHTS assay for measurement of the activity of small molecule inhibitors on Zika virus induced Caspase-3 activity in human iPSC derived neural progenitor cells (hNPCs) (AID 1224857); also: nearly all actives have a fitted effect of over 65% in size; also: potency is read from the fitted curve at half-maximal effect
# Method in brief: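 Human iPSC-derived neural progenitor cells pretreated 1 hr with compounds, then infected with Zika virus (2 FFU/cell) for 6 hours at 37 C. Caspase-3/7 measured by Caspase-Glo luminescence; % inhibition calculated from induction scaled to uninfected (0%) and infected (100%) wells.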
# [7] = qHTS assay for measurement of the activity of small molecule inhibitors on Zika virus induced Caspase-3 activity in human astrocytoma cells (AID 1224859);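 also: plate controls were ZIKV-infected untreated cells for no effect and uninfected cells for full effect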
# Method in brief: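 SNB-19 astrocytoma cells, 250/well, pretreated 1 h with compounds, then Zika virus at 2 FFU/cell for 6 h at 37 C; Caspase-Glo 3/7 luminescence after 30 min; percent inhibition normalised to uninfected and infected controls.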
# [8] = qHTS Screen of the MIPE 4.0 Collection Against Ewings Sarcoma (RDES) (AID 1259252); also: nearly all actives have a fitted effect of over 35% in size; also: potency is read from the fitted curve at half-maximal effect
# Method in brief: (§2)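 Measured: ATP luminescence (CellTiter-Glo) 10 min after reagent addition, following 48 h drug treatment. Relative luciferase units converted to percent activity, with no-cell wells as full and DMSO wells as zero inhibition.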
# [9] = qHTS Screen of the MIPE 4.0 Collection Against Ewings Sarcoma (TC71) (AID 1259253); also: nearly all actives have a fitted effect of over 40% in size; also: potency is read from the fitted curve at half-maximal effect
# Method in brief: as §2
# [10] = qHTS Screen of the MIPE 4.0 Collection Against Ewings Sarcoma (EW8) (AID 1259255); also: nearly all actives have a fitted effect of over 35% in size; also: potency is read from the fitted curve at half-maximal effect;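 as to viability: 100% = DMSO-treated cells and 0% = medium-only wells without cells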
# Method in brief: as §2
# [11] = qHTS Screen of the MIPE 4.0 Collection Against Ewings Sarcoma (TC32) (AID 1259256); also: nearly all actives have a fitted effect of over 45% in size; also: potency is read from the fitted curve at half-maximal effect
# Method in brief: as §2
SMILES,"parasite growth remaining, % of DMSO control (lower = more inhibition) [1]","parasite growth, % of control (lower = inhibition) [2]","growth, % of control [3]","cell viability, % of control (lower = more cytotoxic) [4]",viability (% of control) [5],Potency [6],Potency [7],Potency [8],Potency [9],Potency [10],Potency [11]
CN(C)CCN1C(=O)c2cccc3cc(N)cc(c23)C1=O,12.6%,10.8%,9.26%,5.29%,4.08%,inactive,inactive,16.6 µM (active),14.8 µM (active),1.66 µM (active),inactive
CCCCCCCN(CC)CCCC(O)c1ccc(NS(C)(=O)=O)cc1 (configuration not stated),83.7%,72%,54%,213%,81.4%,inactive,inactive,inactive,inactive,inactive,inactive
NC(=NCCCCCCN=C(N)N=C(N)Nc1ccc(Cl)cc1)N=C(N)Nc1ccc(Cl)cc1,–,22%,6.76%,6.22%,2.49%,inactive,inactive,2.96 µM (active),4.18 µM (active),9.35 µM (active),7.43 µM (active)
CC(=O)ON=C1C(c2c(O)[nH]c3cc(Br)ccc23)=Nc2ccccc21,6.76%,6.05%,2.46%,129%,17.5%,inactive,inactive,2.96 µM (active),9.35 µM (active),7.43 µM (active),7.43 µM (active)
CC1(C)[C@H](O[C@H]2O[C@H](C(=O)O)[C@@H](O)[C@H](O)[C@H]2O[C@@H]2O[C@H](C(=O)O)[C@@H](O)[C@H](O)[C@H]2O)CC[C@@]2(C)[C@H]1CC[C@]1(C)[C@H]2C(=O)C=C2[C@H]3C[C@@](C)(C(=O)O)CC[C@]3(C)CC[C@]21C,97.4%,85.7%,109%,153%,125%,inactive,inactive,inactive,inactive,inactive,inactive
CCc1c(O)cc(O)c(C(=O)c2ccc(OCCN3CCOCC3)c(OC)c2)c1CC(=O)N(CCOC)CCOC,12.7%,11.6%,7.26%,4.9%,16.5%,inactive,inactive,0.662 µM (active),2.35 µM (active),1.05 µM (active),0.526 µM (active)
C=CC[C@@H]1C=C(C)C[C@H](C)C[C@H](OC)[C@H]2O[C@@](O)(C(=O)C(=O)N3CCCC[C@H]3C(=O)O[C@H](C(C)=C[C@@H]3CC[C@H](O)[C@H](OC)C3)[C@@H](C)[C@@H](O)CC1=O)[C@@H](C)C[C@@H]2OC,–,10.3%,–,17.2%,44.2%,inactive,inactive,2.64 µM (active),1.87 µM (active),1.66 µM (active),1.48 µM (active)
CN(C)c1ccc(C(=O)NCCCCCCC(=O)NO)cc1,7.09%,8.85%,2.69%,15.8%,4.88%,inactive,inactive,0.662 µM (active),0.59 µM (active),0.526 µM (active),0.296 µM (active)
CC(=O)[C@]1(O)Cc2c(O)c3c(c(O)c2[C@@H](O[C@H]2C[C@H](N)[C@@H](O)[C@H](C)O2)C1)C(=O)c1ccccc1C3=O,–,49%,11.5%,6.08%,4.63%,inactive,inactive,0.059 µM (active),0.0372 µM (active),0.0187 µM (active),0.0047 µM (active)
C[N+](C)([O-])CCNc1ccc(NCC[N+](C)(C)[O-])c2c1C(=O)c1c(O)ccc(O)c1C2=O,13.5%,–,–,105%,19.7%,inactive,inactive,18.7 µM (active),16.6 µM (active),20.9 µM (active),inactive
Nc1ccc(C(=O)Nc2cccc(-c3nc(N4CCOCC4)c4oc5ncccc5c4n3)c2)cn1,–,9.55%,2.51%,15.1%,4.11%,inactive,inactive,18.7 µM (active),16.6 µM (active),18.7 µM (active),16.6 µM (active)
CC(=O)N[C@@H]1[C@H](O[C@@H]2c3ccc(c(Cl)c3)Oc3cc4cc(c3O[C@H]3O[C@H](CO)[C@@H](O)[C@H](O)[C@H]3NC(=O)CCCCCCCC(C)C)Oc3ccc(cc3Cl)C[C@H]3NC(=O)[C@H](N)c5ccc(O)c(c5)Oc5cc(O)cc(c5)[C@H](NC3=O)C(=O)N[C@H]4C(=O)N[C@H]3C(=O)N[C@@H]2C(=O)N[C@@H](C(=O)O)c2cc(O)cc(O[C@H]4O[C@H](CO)[C@@H](O)[C@H](O)[C@H]4O)c2-c2cc3ccc2O)O[C@H](CO)[C@@H](O)[C@@H]1O,99.1%,159%,675%,82.7%,104%,inactive,inactive,inactive,inactive,inactive,inactive
O=S(=O)(O)CCSSCCS(=O)(=O)O,89%,69.9%,76%,33.7%,35.3%,29.6 µM (active),inactive,inactive,inactive,inactive,inactive
Cc1cncc2cccc(S(=O)(=O)N3CCCN(C(=O)CN)C[C@@H]3C)c12,89.9%,51%,101%,35.1%,36.2%,inactive,inactive,8.33 µM (active),14.8 µM (active),2.64 µM (active),1.18 µM (active)
CC(C)(N)c1ccc(-c2nc3ccccc3nc2-c2ccccc2)cc1,18.1%,26.5%,–,8.3%,4.03%,inactive,inactive,26.4 µM (active),26.4 µM (active),20.9 µM (active),23.5 µM (active)
